Hits are enriched below; roughly 27% of the tested compounds scored in any of these assays.
sEH activator – soluble epoxide hydrolase activators, primary screen, biochemical, human sEH; activation, % at 2 µM; 91,000 compounds, 0.04% hits; AID 717, 2007; purified human sEH enzymatic activity, activator screen; in the data active = activation above about 37%
CYP2C19 activ – human CYP2C19 activators, primary screen, biochemical, luminescence; Cytochrome P450 2C19 (Homo sapiens), P33261; recombinant CYP2C19, luciferin-H EGE luminescence; stronger effect = higher value; 0 = fully inhibited enzyme, 1 = untreated enzyme; activation factor at 5 µM; 96,000 tested, under 10 active; AID 1025, 2008;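 active = activation factor of at least 2 at 5 µM in the primary screen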
Target sequence (P33261 whole entry, looked up): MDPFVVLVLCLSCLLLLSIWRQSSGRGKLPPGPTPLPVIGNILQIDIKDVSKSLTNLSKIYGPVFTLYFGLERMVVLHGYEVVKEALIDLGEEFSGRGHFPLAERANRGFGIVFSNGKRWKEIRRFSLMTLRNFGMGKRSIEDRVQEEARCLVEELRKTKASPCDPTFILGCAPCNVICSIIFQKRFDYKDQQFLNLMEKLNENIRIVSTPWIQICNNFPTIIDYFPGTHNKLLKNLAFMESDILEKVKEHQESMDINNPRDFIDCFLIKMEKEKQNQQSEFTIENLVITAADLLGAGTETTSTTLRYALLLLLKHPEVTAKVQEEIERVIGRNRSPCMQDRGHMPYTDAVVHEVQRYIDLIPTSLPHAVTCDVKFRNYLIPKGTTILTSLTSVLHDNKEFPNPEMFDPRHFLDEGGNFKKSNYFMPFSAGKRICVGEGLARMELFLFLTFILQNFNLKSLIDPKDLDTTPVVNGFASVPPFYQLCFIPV
sEH inh – soluble epoxide hydrolase inhibitors, primary screen, biochemical, human sEH; Bifunctional epoxide hydrolase 2 (Homo sapiens), P34913; recombinant human sEH enzymatic activity assay; inhibition, % at 2 µM; 91,000 compounds, 0.34% hits; AID 707, 2007; in the data active = inhibition above about 80%
CYP2C9 inhib – blockers of cytochrome P450 2C9 activity – biochemical, luminescence, ADME assay, primary screen; P11712; CYP2C9 Supersomes, luciferin-H conversion; inhibition, % at 5 µM; 96,000 compounds, 20% hits; AID 777, 2007;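 active = blocking of liver enzyme CYP2C9 beyond about 50% at 5 µM, limit read from the data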
CYP2C19 inh – blockers of cytochrome P450 2C19 activity – biochemical, luminescence, ADME assay, primary screen; P33261; CYP2C19 Supersomes, luciferin-H EGE luminescence, 30 min; inhibition, % at 5 µM; 96,000 compounds, 21% hits;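 active = CYP2C19 inhibition above a set limit at 5 µM in the primary screen, cut at about 50% in these data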
CYP2C9 activ – human CYP2C9 activators, primary screen, biochemical, luminescence. AID 1024, 2008. recombinant CYP2C9, luciferin-H conversion; stronger effect = higher value; factor 1 = untreated enzyme, 0 = blocked. activation factor at 5 µM. 96,000 compounds, 1.4% hits. Cytochrome P450 2C9 (Homo sapiens), P11712;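 active = activation factor of 2 or more for CYP2C9 at a 5 µM dose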
Hits are given with their value; n = inactive; x = no result shown.

SMILES	sEH activator	CYP2C19 activ	sEH inh	CYP2C9 inhib	CYP2C19 inh	CYP2C9 activ
O=S(=O)(NCCc1ccncc1)c1ccc(Br)cc1	n	n	n	98	100	n
Cc1cc(C)c(C(=O)Nc2ccc(S(=O)(=O)Nc3onc(C)c3C)cc2)c(C)c1	n	n	n	n	n	n
O=[N+]([O-])c1ccc(NCCNc2ccc(Cl)nn2)cc1	n	n	n	n	n	n
O=C(CCCCCn1c(=S)[nH]c2cc3c(cc2c1=O)OCO3)N1CCN(C2CCCCC2)CC1	n	n	n	80.9	n	n
CCOC(=O)N1CCC(NC(=O)c2cc(S(=O)(=O)N(CC)CC)ccc2F)CC1	n	n	n	n	n	n
COc1ccccc1CNC(=O)/C=C/c1cc2c(cc1Br)OCO2	n	n	n	n	n	n
Cc1cc2oc(=O)cc(Cn3ccnc3)c2cc1C	n	n	n	56.6	100.4	n
O=C(c1ccccc1)N1CCC(c2nc3c(nnn3Cc3ccco3)c(=O)[nH]2)CC1	n	n	n	53	n	n
CC(C)NC1=C(Cl)C(=O)c2ccccc2C1=O	n	n	n	n	90	n
O=C(Nc1ccccc1C(=O)NCCN1CCOCC1)c1ccco1	n	n	n	n	n	n
O=C(Cc1ccc(Cl)cc1)Nc1ccc(-c2nnc(-c3ccco3)o2)cc1	x	n	x	75.9	54.7	n
COc1cccc(CN2CCN(C(=O)CC(C)C)CC2)c1	x	n	x	n	n	n
O=C(CSc1nnc(Cc2cccs2)n1Cc1ccco1)Nc1ccc(Cl)cc1Cl	n	n	n	61.9	n	n
COc1ccc(OC)c(NC(=O)Cn2cc(C#N)c3ccccc32)c1	n	n	n	80.2	84.6	n
CCOC(=O)c1ccc(NC(=O)CCc2ccc(CC)o2)cc1	n	n	n	60.1	n	n
CN(C)/C=C(\C(=O)c1ccc(Cl)cc1)c1nnnn1-c1ccc(Cl)cc1	n	x	n	x	x	x
CCC1=NC(c2ccccc2Cl)N(O)C1(C)C (stereo unspecified)	n	n	n	n	n	n
Cc1ccc(C(C)C)cc1C(=O)CC1(O)C(=O)N(C)c2ccccc21 (stereo unspecified)	n	n	n	59	66	n
CCC/C(O)=C1\C(=O)CCCC1=NCCCCCC(=O)O	n	n	n	n	n	n
CCCC(=O)Nc1ccc(C(=O)NNC(=O)COc2ccc(Br)c(C)c2)cc1	n	n	n	n	n	n
CCCCSc1ccc(NC(=O)c2cccnc2)cc1	n	n	n	n	n	n
O=C(CSc1nc2ccccc2o1)N1CCCC1	x	n	x	n	n	n
Cc1ccc(OCC(=O)OC2CCS(=O)(=O)C2)cc1 (stereo unspecified)	n	n	n	n	n	n
Cc1ccc(C2CC(=O)NC(SCc3ccccc3)=C2C#N)o1 (stereo unspecified)	x	n	x	53	n	n
CCC(C(=O)NC1CCCC1)N(Cc1ccc2c(c1)OCO2)C(=O)c1snc(C(N)=O)c1N (stereo unspecified)	n	n	n	n	92.5	n
SMILES	sEH activator	CYP2C19 activ	sEH inh	CYP2C9 inhib	CYP2C19 inh	CYP2C9 activ
O=C(NC1=NCCS1)c1cccs1	n	n	n	n	n	n
O=C(NCCC1=CCCCC1)C1CCCN(S(=O)(=O)c2ccc(F)cc2)C1 (stereo unspecified)	n	n	n	n	n	n
COc1ccc(NCc2nnc(SCC(=O)Nc3cc(C(F)(F)F)ccc3Cl)o2)cc1	n	n	n	80	82	n
CC(C)c1nc(=S)c2ccccc2[nH]1	n	n	n	52.7	62.7	n
CC(=O)c1c(C)[nH]c(C(=O)CSc2nc3ccccc3c(=O)n2CCCN2CCOCC2)c1C	n	n	n	65.6	68.8	n
Cc1ccc(Cn2c(=N)n(CC(O)COc3ccccc3)c3ccccc32)cc1 (stereo unspecified)	n	n	n	n	53.1	n
O=C(Cn1cnc2c(oc3ccccc32)c1=O)NCCc1ccccc1	n	x	n	x	x	x
CC(NC(=O)COc1ccc(Oc2ccccc2)cc1)C(=O)O (stereo unspecified)	n	n	n	n	n	n
CN(C)CC(O)COc1cc2ccccc2cc1C(=O)N1CCCCC1 (stereo unspecified)	n	n	n	n	n	n
CCOc1ccc(NC(=O)C2CCN(S(=O)(=O)c3cccnc3)CC2)cc1	n	n	n	n	n	n
COc1ccc(CCN2C(=O)C3C4CC(C5C(C(=O)O)=NOC45)C3C2=O)cc1OC (stereo unspecified)	n	n	n	n	n	n
COc1ccc(N(C(=O)Cn2nnc3ccccc32)C(C(=O)NCc2ccco2)c2ccc(C)o2)cc1 (stereo unspecified)	n	n	n	58	68	n
CN(CC(=O)NC1CCCCCC1)S(=O)(=O)c1ccccc1	n	n	n	n	n	n
Oc1ccc2ccccc2c1C1Nc2cccc3cccc(c23)N1	n	n	n	72	n	n
Cc1cc(Br)ccc1NC(=O)CN1C(=O)C2C3CC(c4ccccc4)C(C3)C2C1=O (stereo unspecified)	n	n	n	67.5	n	n
Cc1[nH][nH]c(=O)c1C(c1ccc(-c2ccc(Cl)cc2Cl)o1)c1c(C)[nH][nH]c1=O	n	n	n	n	74.1	n
CCOc1ccc(-c2nc(N)ncc2Oc2cccc(OC)c2)c(O)c1	n	n	n	n	n	n
Cn1c(=O)c2c(nc(SCC(=O)NC34CC5CC(CC(C5)C3)C4)n2C)n(C)c1=O	n	n	n	n	n	n
CCOC(=O)c1ccc(N2Cc3ccccc3C2=N)cc1	n	n	n	84.7	n	n
CC1(C)N=C(c2ccc(Cl)cc2Cl)C(=O)N1	n	n	n	n	80	n
Cc1ccc(NC(=O)C(c2ccc(Cl)cc2)N2CCCCC2)cc1 (stereo unspecified)	n	n	n	n	n	n
CCOC(=O)CCc1c(C)nc2c(c(C)nn2C(C)(C)C)c1C	x	n	x	n	n	n
CC1(C)Cc2c(C#N)c(N3CCN(C(=O)c4ccco4)CC3)nc(Cc3ccccc3)c2CO1	n	n	n	95	73	n
COc1ccccc1CC(=O)Nc1ccc(OC)c(OC)c1	n	n	n	n	n	n
Cc1c(CCO)c(=O)n(C)n1C(=O)c1ccc(Cl)cc1	n	n	n	n	56	n
CCOC(=O)c1c(C)nc(C)c(C(=O)OCC)c1-c1ccccc1	n	x	n	x	x	x
